Laboratory results reported in PubChem BioAssay (EPA / NIEHS).
Calls of active or inactive are those of the source. The calls were made as follows: active = hit-call score of the fitted dose curve at least 0.9, where 1 is the maximum; inactive = score below 0.9.

Assay: ATG_PPRE_CIS: Attagene CIS-FACTORIAL HepG2 Assay for human Peroxisome Proliferator-activated Response Element (PPRE) (AID 2282958)
Details: HepG2 PPRE cis-element reporter, Attagene transcription factor profiling; actives raise or lower the signal
Experimental: ATG_CIS is a cell-based, multiplexed-readout assay that uses HepG2, a human liver cell line, with measurements taken at 24 hours after chemical dosing in a 24-well plate.ATG_PPRE_CIS is one of 52 assay component(s) measured or calculated from the ATG_CIS assay. It is designed to make measurements of mRNA induction, a form of inducible reporter, as detected with fluorescence intensity signals by Reverse transcription polymerase chain reaction (RT-PCR) and Capillary electrophoresis technology.Data from the assay component ATG_PPRE_CIS was analyzed into 1 assay endpoint. This assay endpoint, ATG_PPRE_CIS, was analyzed with bidirectional fitting relative to DMSO as the negative control and baseline of activity. Using a type of inducible reporter, measures of mRNA for gain or loss-of-signal activity can be used to understand the reporter gene at the transcription factor-level as they relate to the gene PPARA and PPARD and PPARG. Furthermore, this assay endpoint can be referred to as a primary readout, because this assay has produced multiple assay endpoints where this one serves a reporter gene function. To generalize the intended target to other relatable targets, this assay endpoint is annotated to the nuclear receptor intended target family, where the subfamily is non-steroidal.
Human liver HepG2 cells are transiently transfected with multiple reporter transcription units (MRTUs) in 6-well plates using FuGene 6 reagent (Roche; 3 ml FuGene/1 mg DNA). The MRTU constructs are regulated by a cis-regulating element (promoter). […] A major difference between the CIS and TRANS system is that in CIS activities of endogenous TFs are measured, whereas the TRANS assay evaluates changes in activities of exogenous, chimeric NR-Gal4 proteins. […] At the end of 24 hour incubation, total RNA was isolated using TriZol reagent (Invitrogen). The isolated RNA is then reverse-transcribed using oligo(dT) primer and Mo-MLV reverse transcriptase (Invitrogen) with DNAse I (Ambion) treatment for 30 min. The one-tenth of the produced cDNA was amplified by PCR using Taq DNA polymerase (Invitrogen) and two reporter sequence-specific primers. The PCR products were fluorescently labeled by primer extension with 6-arboxyfluorescein (6-FAM) 5'-labeled reporter sequence-specific primer (2 min at 95 C, 20 s at 68 C and 10 min at 72 C) and these products were digested with 5U of HpaI (New England Biolabs) for 2h at 37 C. The fragments were purified using Qiaquick PCR columns (Qiagen), analyzed on an ABI 3130xL genetic analyzer (Applied Biosystems) with peak positions identified by using a set of X-rhodamine (ROX)-labeled MapMarker1000 molecular weight standards (BioVentures). The raw capillary electrophoresis data was processed using Attagraph software (Attagene).

outcome, inactive:
O=C1OC2(c3cc(Br)c(O)c(Br)c3Oc3c2cc(Br)c(O)c3Br)c2c(Cl)c(Cl)c(Cl)c(Cl)c21
CN(C)C(=N)N=C(N)N
C=C(C)C(=O)OCCOC(=O)CC(C)=O
O=c1oc(=O)c2cc3c(=O)oc(=O)c3cc12
Cc1ccc(O)c(C(C)(C)C)c1
OCCN1CCNCC1
C=C(C)C(=O)OCc1ccccc1
O=C(O)c1cccc([N+](=O)[O-])c1
CC(C)CCCCCCCOC(=O)c1ccc(C(=O)OCCCCCCCC(C)C)c(C(=O)OCCCCCCCC(C)C)c1
O=C(OCc1ccccc1)C(=O)OCc1ccccc1
CC1COc2ccccc2N1C(=O)C(Cl)Cl (stereo not given)
COc1cc(C)cc(O)c1
CC1(C)C(=O)N(Br)C(=O)N1Cl
[Ca+2]
C=CC(=O)OCC(O)COc1ccccc1 (stereo not given)
CC(C)=CCC/C(C)=C/COC=O
Nc1cc([N+](=O)[O-])ccc1O
OC1C(O)C(O)C(O)C(O)C1O (stereo not given)
CCC(C(=O)NC(N)=O)c1ccccc1 (stereo not given)
COc1cccc(OC)c1
O=Nc1ccc(Nc2ccccc2)cc1
O=C(O)c1snc(Cl)c1Cl
Cc1ccc2n[nH]nc2c1
CC(=O)c1c(C)cc(C(C)(C)C)cc1C
C=C[Si](OCC)(OCC)OCC
C=CC(=O)OCCn1c(=O)n(CCOC(=O)C=C)c(=O)n(CCOC(=O)C=C)c1=O
C=C(C)C(=O)O
CCCCNC(=O)NS(=O)(=O)c1ccc(N)cc1
OCCCCCO
CCCCCNCCCCC
CCCCCCCCCCCCCCCCCC(=O)OCC(CC)CCCC (stereo not given)
CCCC(=O)c1cc(O)c(O)cc1O
NC(=O)c1ccccc1Cl
c1ccc2sc(SN(C3CCCCC3)C3CCCCC3)nc2c1
CCN(CC)c1ccc(C(=C2C=CC(=[N+](CC)CC)C=C2)c2ccc(S(=O)(=O)O)cc2S(=O)(=O)[O-])cc1
Cc1ccc2sc3cccc(C)c3c2c1

AC50, active:
CCC(=O)/C=C/C1C(C)=CCCC1(C)C (stereo not given) 35 µM
Cc1cccc(Nc2ccccc2C(=O)O)c1C 18.2 µM
Cc1ccc(C(=O)c2cc(O)c(O)c([N+](=O)[O-])c2)cc1 21.8 µM
O=C(O)Cc1cccc2ccccc12 100 µM
